Hit rate of the full screen: of about 87,000 compounds, about 540 (0.62%) were called active. How the calls were made is not given here. For the sample, actives were picked, then their nearest neighbours and some compounds at random. Measured potencies and affinities stand elsewhere.
Experiment: inhibitors of MT1-MMP promoter transcription, cell-based, luciferase reporter, luminescence (AID 618);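 further: actives suppress MT1-MMP promoter-driven transcription so potencies describe inhibitors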
Conditions: MT1-MMP promoter luciferase reporter cells

Compound | outcome
O=C(Nc1ccc2c(c1)OCO2)C(c1ccccc1)N1CCN(C(=O)c2ccco2)CC1 (configuration not stated) | inactive
Oc1cccc2ccc(Nc3ccccn3)nc12 | active
COc1ccc(-c2c(C)n([O-])c(C)c(C)[n+]2=O)cc1 | inactive
Cc1ccc2nc(-c3ccccn3)oc2c1 | inactive
CCOC(=O)c1oc2ccccc2c1CSc1nnnn1-c1ccc(C)cc1 | inactive
Cc1sc2ncnc(Oc3ccc(-n4ccnc4)cc3)c2c1C | inactive
Cc1ccc2nc(C3CCN(C(=O)NCc4ccccc4)CC3)[nH]c2c1 | inactive
COc1ccc(C2NC3=C(CCC3)C3(C#N)C(OC)(OC)N=C(N)C23C#N)cc1 (configuration not stated) | inactive
Clc1ccc(-c2nnc(NC3=NCCCCC3)o2)cc1 | active
CC1(C)CC(=O)c2cc(C(=O)NC3CCSC3=O)c(=O)n(-c3ccccc3)c2C1 (configuration not stated) | inactive
Cc1ccc(C(=O)Nc2ccc(CC(=O)O)cc2)o1 | inactive
CCOc1cccc(-c2nc3cc(C)ccc3o2)c1 | inactive
COc1cc(C)c(C(C)C)cc1S(=O)(=O)n1ccnc1 | inactive
COc1ccc(-c2cc(C(F)(F)F)nc(S(C)(=O)=O)n2)cc1OC | inactive
CSc1ccc2c(c1)N(CCC1CCCCN1C)c1ccccc1S2 (configuration not stated) | active
COc1cc(NC(=O)CN(c2ccc(C)cc2)S(=O)(=O)c2c(C)nn(C)c2C)cc(OC)c1 | inactive
O=C(Nc1cccc(Cl)c1N1CCCC1)c1ccc(Br)o1 | inactive
CCOC(=O)c1c(COC(=O)c2ccco2)nc2ccccc2[n+]1[O-] | inactive
CCCN1Cc2cccc(C(=O)NCc3ccc4c(c3)OCO4)c2C1=O | inactive
COc1ccccc1NC(=O)CSc1nnc(-c2ccc(C)cc2)o1 | inactive
Cc1cc(C(=O)Nc2ccc3c(c2)OCCO3)co1 | inactive

Compound | outcome
O=C(Cn1c(NCCO)nc2ccccc21)c1cccs1 | inactive
C=CCOc1ccc2nc(NC(=O)OC)[nH]c2c1 | active
COC(=O)C(C(=O)Nc1ncccn1)C1CCCCCC1 (configuration not stated) | inactive
O=c1c2c(nc3cc(-c4ccccc4)[nH]n13)CCC2 | inactive
Cc1oc2ccc(O)cc2c1C(=O)OC(C)C | inactive
Cc1[nH]c2ccccc2c1/C=N/n1cnnc1 | inactive
COc1cccc(C2NC(=O)NC(C)=C2C(=O)OCCSC)c1OC (configuration not stated) | inactive
Cc1nn2c(-c3ccc(Cl)cc3)nnc2s1 | inactive
Cc1cc(NC(=O)CCCC(=O)Nc2ccc(F)cc2)no1 | inactive
CCC(OC(=O)c1cc2sccc2n1C)C(=O)NCC1CCCO1 (configuration not stated) | inactive
CCCCC(CC)CNC(=O)C1CCCN(S(=O)(=O)c2cnc[nH]2)C1 (configuration not stated) | inactive
COc1ccc(NC(=O)N2c3ccccc3CC2C)cc1OC (configuration not stated) | inactive
CCCCOc1ccc(Br)cc1/C(C)=N/NC1=NCCN1 | inactive
CC(C)c1ccc2oc(-c3cc(N)ccc3O)nc2c1 | inactive
COc1cccc(-n2nnc3c(=O)n(Cc4c(F)cccc4Cl)cnc32)c1 | inactive
COc1ccc(NC(=O)CSc2nnc(-c3cccnc3)o2)cc1 | inactive
CCCCS(=O)(=O)Nc1ccc(C(=O)NCC2CCCO2)cc1 (configuration not stated) | inactive
O=C(CN1CCN(c2ccccn2)CC1)N1c2ccccc2Sc2ccc(C(F)(F)F)cc21 | inactive
Cc1cc(NC(=O)c2ccc3c(c2)OCO3)no1 | inactive
COc1ccc2nc(-c3cccc(N)c3)[nH]c2c1 | inactive
Cc1nc2ccc3nc(NC(=O)C4COc5ccccc5O4)sc3c2s1 (configuration not stated) | inactive

Compound | outcome
CCOC(=O)CSc1nc(-c2ccccc2)cc(C(F)(F)F)n1 | inactive
Cc1cc(C)n(-c2ccc3cccc(NS(C)(=O)=O)c3n2)n1 | inactive
COc1ccc(NC(=O)NCCCN2CCc3ccccc3C2)cc1 | inactive
CCCC(=O)Nc1c(-c2cccs2)c(=O)c2ccccc2n1CC | inactive
CC(Oc1ccc(C(=O)NCCc2ccccc2)cc1)C(=O)O (configuration not stated) | inactive
c1cc(-c2noc(-c3ccc4c(c3)OCO4)n2)ccn1 | inactive
Cc1cc(OC(=O)c2ccco2)c2c(C)cc(=O)oc2c1 | inactive
Cn1c(=O)cc(SCC(=O)NCC2CCCO2)c2ccccc21 (configuration not stated) | inactive
CCCCS(=O)(=O)/C=C\C1C2C=CC(C2)C1S(=O)(=O)CCCC (configuration not stated) | inactive
CN(C)c1ccc(N/C=C/C(=O)c2ccc(F)cc2)cc1 | active
CCN(CC)c1ccc2cc(C(C)=O)c(=O)oc2c1 | inactive
CCc1nnc(NC(=O)C2COc3ccccc3O2)s1 (configuration not stated) | inactive
CCCC(=O)c1ccc(N2CCOCC2)c(F)c1 | inactive
COC(=O)c1ccc(NC(=O)CSc2nncn2C)cc1 | inactive
O=C1CCC(=O)N1CCCCCc1nc(-c2ccccc2)no1 | inactive
CCC(O)c1cc2c(cc1NC(=O)c1cccs1)OCCO2 (configuration not stated) | inactive
CC(C)(O)c1cc(=O)sc2nc3ccccc3n12 | inactive
CCOC(=O)c1[nH]c(C)c(C(=O)Nc2ccccc2F)c1C | inactive
OCCN1CCN(CCCN2c3ccccc3Sc3ccc(Cl)cc32)CC1 | inactive
O=c1c2ccccc2nc2n1CCC2 | inactive
Nc1nonc1N1CCCCC1 | inactive

Compound | outcome
OC(CCN1CCCC1)(c1ccccc1)C1CCCCC1 (configuration not stated) | inactive
CC(C)NC(=O)c1c2c(nc3ccccc13)CCCC2 | inactive
Cc1ccc(C(=O)Nc2sc3c(c2C#N)CCCCC3)cc1C | inactive
Cc1c(C(=O)OCCOC(C)C)[nH]c2c1C(=O)CC(C)(C)C2 | inactive
CCOC(=O)c1ccc(NC(=O)N2CCc3ccccc32)cc1 | inactive
Cc1nc2ncnn2c(Nc2ccc3c(c2)OCO3)c1Cc1ccccc1 | inactive
c1ccc2[nH]c(-c3ccnc4ccccc34)nc2c1 | inactive
O=C(C1c2ccccc2Oc2ccccc21)N1CCN(c2ccc(Cl)cc2)CC1 | inactive
CCN1C(=O)C(CC(=O)N2CCN(C(c3ccccc3)c3ccccc3)CC2)N(CC)C1=O (configuration not stated) | inactive
Cc1c(NC(=O)c2ccccc2)c(=O)n(-c2ccccc2)n1C | inactive
CC(C)(C)n1nnnc1CN(Cc1ccco1)Cc1cc2cc3c(cc2[nH]c1=O)OCO3 | inactive
O=C1CCCCCN1C(=O)c1ccc(C(=O)N2CCCCCC2=O)cc1 | inactive
CCOC(=O)C1CCN(C(=O)CN(c2cccc(C(F)(F)F)c2)S(C)(=O)=O)CC1 | inactive
N#CC1=C(N)C(C#N)(C#N)[C@H](c2ccoc2)[C@H]2CN(Cc3ccccc3)CC=C12 | active
COc1ccc(-c2noc(-c3ccc4c(c3)OCO4)n2)cc1 | inactive
O=C(Nc1nc(-c2ccccn2)cs1)C1COc2ccccc2O1 (configuration not stated) | inactive
Cc1cccc(N=C2NN=C(c3ccc4c(c3)OCCO4)CS2)c1 | inactive
COc1ccccc1NC(=O)c1ccc(N)cc1 | inactive
Cc1ccc(-n2ncc3c(=O)[nH]c(SCC(=O)N4CCC(C)CC4)nc32)cc1C | inactive

From PubChem BioAssay AID618 (Sanford-Burnham Center for Chemical Genomics, 2007)
